ELG1 DNA repair = ELG1-dependent DNA repair inhibition. HEK293T ELG1-luciferase reporter, luminescence, 16 h; DNA damage induced by 5-fluorouridine. Potency, µM (titrated, usually from 46.1 µM), inactives show at the top dose activity change, negative = inhibition, actives largely listed as inhibitors. actives 2.3% (n = 330,000). AID 504467; also: % is scaled to controls: 0 for no effect and ±100 for the full control effect; nearly all actives have a fitted effect of over 55% in size
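5-Fluorouridine DNA damage + compound/DMSO, 2,000 cells/well, 16 h, 37 °C/5% CO2. ONE-Glo, 30 min RT, luminescence. Readout = decrease in reporter signal.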
Rab9 promoter act = Rab9 promoter activation; Huh7 Rab9 promoter-luciferase reporter, luminescence, 24 h; actives 2.8% (n = 320,000); Potency, µM (top dose mostly 9.22 µM), without a hit: at the highest dose activation, negative = inhibition, most hits filed as activators; AID 485297; also: % of control where 0% means no effect; nearly all actives have a fitted effect of over 60% in size
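Luminescence from Amplite-detected luciferase (10 minutes, ambient) reports Rab9 promoter activation. Before that, stable Rab9-luciferase Huh7 cells (1500/well, reduced-serum OP-MEM I plus 10% FBS) were exposed to compound for 24 hours at 37C.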
SMN2 splice enh = increases expression of the SMN2 splice variant; actives 2.8% (n = 210,000); HEK293 SMN2-luciferase splicing reporter, luminescence, 30-36 h; AID 1458; Potency, µM (doses to about 46.1 µM), for inactives: at the top dose activity change, positive = activation, hits mostly activators; also: % of control where 0% means no effect; nearly all actives have a fitted effect of over 55% in size
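qHTS luciferase splicing reporter: luminescence rises when SMN2 exon 7 is included in transfected HEK293 cells. Compound exposure lasted 30-36 h at 37C, with 4.5 mM final sodium butyrate as control, followed by a ONE-Glo read.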
NPC1 promoter act = activates the NPC1 promoter; Huh7 NPC1 promoter luciferase reporter, 24 h; Potency, µM (series often up to 9.22 µM), for the others: top-dose activation, actives largely listed as activators; actives 2.4% (n = 320,000); also: % of control where 0% means no effect; nearly all actives have a fitted effect of over 60% in size
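Quantitative HTS used a cell-based reporter: Huh7 cells stably bearing the NPC1 promoter upstream of luciferase were treated with compounds for 24 h, and promoter activation was read as luminescence.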
FLuc modulator = inhibits or activates purified firefly luciferase, miR-21 counter-screen; actives 6.9% (n = 360,000); AID 588342; Potency, µM (doses to about 57.5 µM), for inactives: top-dose activity change, negative = inhibition, actives largely listed as inhibitors; purified FLuc, Km substrates, luminescence inhibition;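 also: plate controls were vehicle for no effect and reference inhibitor for full effect; nearly all actives have a fitted effect of over 55% in size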
Target sequence (P08659 whole entry, looked up): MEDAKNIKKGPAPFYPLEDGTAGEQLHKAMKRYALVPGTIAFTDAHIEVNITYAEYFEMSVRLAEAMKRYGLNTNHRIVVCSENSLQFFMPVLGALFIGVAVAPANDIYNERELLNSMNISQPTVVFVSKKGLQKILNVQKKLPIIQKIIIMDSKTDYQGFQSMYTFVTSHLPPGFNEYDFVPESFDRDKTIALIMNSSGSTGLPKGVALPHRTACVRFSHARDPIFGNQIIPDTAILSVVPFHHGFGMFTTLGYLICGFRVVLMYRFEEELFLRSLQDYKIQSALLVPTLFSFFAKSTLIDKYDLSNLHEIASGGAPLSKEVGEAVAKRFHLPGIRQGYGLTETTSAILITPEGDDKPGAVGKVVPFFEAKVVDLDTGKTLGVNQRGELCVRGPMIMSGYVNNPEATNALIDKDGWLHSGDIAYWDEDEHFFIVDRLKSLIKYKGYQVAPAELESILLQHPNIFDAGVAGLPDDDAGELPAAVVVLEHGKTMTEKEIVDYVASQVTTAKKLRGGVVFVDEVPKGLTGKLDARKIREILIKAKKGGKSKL
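Purified P. pyralis luciferase (10nM final) with 10uM D-luciferin and 10uM ATP (Km levels) in 50mM Tris acetate pH 7.5, 10mM Mg acetate, 0.01% Tween-20, 0.05% BSA; qHTS 6-point titration, ~60 µM downward; luminescence read.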
ELG1 genotoxic = induces genotoxicity in HEK293T cells with luciferase-tagged ELG1 | HEK293T ELG1-luciferase reporter, luminescence, 16 h | Potency, µM (highest dose often 46 µM), for inactives: top-dose activity change, positive = activation, actives largely listed as activators | actives 1.3% (n = 330,000); also: % of control where 0% means no effect; nearly all actives have a fitted effect of over 60% in size
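Screening used a luciferase reporter fused to human ELG1 in HEK293T cells. Luminescence was read on a CCD plate imager after 16 hr exposure and 30 min ONE-Glo incubation.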
Active calls of the source: *; ? = inconclusive; . = no result shown. Shown are actives, neighbours in structure and some others; about 9.2% of the full set was active somewhere. Calls follow the shape of the dose curve; as a rule, active = well fitted curve in the direction sought with a large enough effect; inconclusive = small, poorly fitted or top-dose-only effect, or another doubt; inactive = no such curve, though single readings can be large; an effect the other way counts as inactive or inconclusive. Potency is read from the fitted curve at half-maximal effect.

SMILES | ELG1 DNA repair | Rab9 promoter act | SMN2 splice enh | NPC1 promoter act | FLuc modulator | ELG1 genotoxic
CN(C)S(=O)(=O)c1cccc(NC(=O)CSc2nc3ccccc3n2-c2ccccc2)c1 | 18.4µM* | 2.0% | -38.9% | -3.7% | -0.5% | -6.3%
CN(CCc1ccccc1)C1CCCN(C(=O)Cn2cccn2)C1 (stereo not given) | 3.3% | -2.8% | . | -1.4% | -1.9% | 4.5%
COCCn1c(C)cc(C(=O)CSc2nnnn2C2CCCC2)c1C | ? | ? | . | 0.1µM* | 0.0849µM* | ?
NC(=O)c1ccccc1OCC(=O)Nc1ccc2c(c1)OCCO2 | ? | 3.16µM* | . | ? | 8.49µM* | ?
CN(C)c1cc(-c2ccccc2)nc(-c2ccccc2)n1 | ? | 7.4% | . | -3.4% | -1.2% | 0.4%
Cc1nc2nc(CSc3ccc(Cl)cc3)cc(=O)n2[nH]1 | 15.2% | -2.7% | 15.5% | 0.4% | ? | -1.0%
CC(C)NC(=O)c1onc(CSc2ccccc2)c1C(=O)O | -5.7% | 3.8% | 15.1% | 6.0% | -16.4% | 1.2%
c1ccc(-c2nc(NCC3CCCO3)c3ccccc3n2)nc1 (stereo not given) | 18.4µM* | -3.2% | -56.2% | -4.8% | 1.7% | -13.5%
Cc1noc(/C=C/c2ccccc2F)c1S(=O)(=O)N1CCC(C(=O)N(C)Cc2ccco2)CC1 | . | . | . | . | 0.7% | .
Cn1c(SCc2ccccc2)nnc1-c1c[nH]c2ccccc12 | ? | ? | ? | ? | 16.9µM* | 14.6µM*
O=C(N/N=C/c1ccc[nH]1)c1ccc2c(c1)OCO2 | ? | 12.4% | ? | -4.6% | 13.5µM* | ?
CCCC(=O)Nc1ccc(-c2nc3ncccc3o2)cc1 | ? | 2µM* | . | 2.24µM* | 13.5µM* | ?
Cc1cccc(-c2noc(CN(C(=O)c3c(-c4ccccc4Cl)noc3C)C(C)C)n2)c1 | 20.6µM* | -9.2% | -21.4% | -1.7% | -1.1% | -16.3%
COc1cccc(N2CCN(C3C(=O)c4ccccc4N3C(C)=O)CC2)c1 (stereo not given) | . | . | . | . | -2.3% | .
CC(C)Nc1nnc(SCC(=O)Nc2ccc3c(c2)C(=O)c2ccccc2C3=O)s1 | ? | 3.55µM* | 14.1µM* | ? | ? | -4.0%
O=C(Nc1ccccc1C(F)(F)F)C1CCN(C(=O)Cc2ccccc2)CC1 | -2.7% | 2.2% | . | -1.4% | -1.1% | -3.6%
Cc1ccn2cc(C(=O)Nc3ccccc3N3CCOCC3)nc2c1 | 7.5% | 17.2% | -2.7% | 20.7% | 15.1µM* | 3.4%
O=C(N=Nc1c(O)[nH]c2ccccc12)c1cccs1 | ? | 2.51µM* | 11.2µM* | ? | 2.13µM* | 12.0%
COc1ccc(N/C=C\C(=O)c2ccc(Br)cc2)cc1OC | ? | ? | ? | ? | ? | 14.9%
C/C(=N\NC(=O)CCC(=O)NCc1ccccc1)c1ccco1 | 11.5% | -9.3% | . | -0.4% | -0.3% | 1.5%
O=C(Nc1cn(-c2ccccc2)nc1-c1cccs1)c1ccco1 | -3.4% | -6.6% | 2.1% | 12.6% | 16.9µM* | 0.4%
OCCNc1nc(Nc2ccc(Br)cc2)nc2ccccc12 | ? | 0.4% | -19.0% | -7.3% | 16.9µM* | -7.7%
Fc1ccccc1-c1nc(-c2ccc(Br)o2)no1 | ? | ? | . | 0.501µM* | 0.849µM* | ?
O=C(c1ccccc1)c1ccc2c(c1)OCCOCCOCCOCCO2 | ? | -3.5% | . | 6.6% | -5.1% | -4.4%
Cc1nc2cccnc2n1-c1cccc(C(=O)N2CCN(c3ccc(Cl)cc3)CC2)c1 | . | . | . | . | -8.9% | .
SMILES | ELG1 DNA repair | Rab9 promoter act | SMN2 splice enh | NPC1 promoter act | FLuc modulator | ELG1 genotoxic
COc1cc(NC(=O)Cn2nc(C(F)(F)F)c3c2CCCC3)cc(OC)c1OC | ? | -1.0% | -31.0% | -0.7% | 0.8% | -1.2%
Cc1ccc2nc(-c3ccc(NC(=O)c4ccc(N)cc4)c(S(=O)(=O)O)c3)sc2c1 | . | . | 3.98µM* | . | . | .
COc1cc(/C=N/n2c(-c3ccccc3)n[nH]c2=S)cc(OC)c1OC | 4.11µM* | -3.3% | . | 1.5% | 3.0% | 3.8%
Cc1cc(C(=O)N/N=C/c2ccc([N+](=O)[O-])cc2)c(C)o1 | ? | 11.1% | 3.4% | 10.8% | 26.9µM* | 7.4%
COc1ccc(CNC(=O)Nc2cccc(C)c2)cc1 | ? | 3.98µM* | 20.0% | 3.16µM* | ? | ?
O=C(c1ccc2c(c1)OCCO2)N1CCN(c2ccc([N+](=O)[O-])cc2)CC1 | ? | 1.1% | -78.4% | -5.6% | 0.7% | -5.3%
O=C(Nc1ccccn1)c1cc2cc([N+](=O)[O-])ccc2s1 | ? | 1.41µM* | ? | 2µM* | ? | ?
CN(N=Nc1cccc([N+](=O)[O-])c1)c1ccccc1 | ? | ? | . | ? | 9.53µM* | ?
COC(=O)c1ccc(NC(=S)NC(=O)C2CCC2)cc1 | ? | 1.6% | . | 1.7% | ? | 17.3%
COc1ccc(C(=O)N/N=C/c2ccccc2OC(=O)c2ccccc2)cc1 | ? | -7.7% | . | ? | ? | 20.6µM*
CCOC(=O)c1c(NC(=O)CSc2ncnc3ccccc23)sc(C(C)=O)c1C | 14.6µM* | -23.0% | -38.2% | -12.7% | 0.8% | -6.2%
COc1ccc(-c2n[nH]c(=S)n2/N=C/C=C/c2ccccc2OC)cc1 | -16.5% | -3.1% | 24.8% | -3.7% | -12.6% | -0.7%
O=C(Nc1cccc(-c2cn3cccnc3n2)c1)c1cccs1 | -7.3% | -3.0% | 12.9% | -0.5% | ? | 1.3%
CSc1ccccc1C(=O)Nc1ccccc1C(=O)NC(C)C | -15.6% | -5.2% | -10.2% | -2.6% | 0.8% | -1.5%
COc1ccc(C2C=C(c3ccccc3)Nc3nnnn32)cc1 (stereo not given) | ? | ? | 3.1% | 3.98µM* | 3.4% | 12.6%
O=C(Nc1ccc(N2CCCCC2)c(Cl)c1)c1cccnc1 | ? | 2.82µM* | 12.6µM* | 2.82µM* | 12µM* | ?
Cc1ccc(OCc2cc(C(=O)N3CCC(c4ccccc4Cl)C3)no2)cc1C (stereo not given) | ? | ? | . | ? | 26.9µM* | ?
COc1ccc(NC(=O)N2CCCC3(CCN(C(=O)c4ccc(OC)cc4)CC3)C2)cc1 | . | . | 0.0% | . | . | .
NC(=S)N/N=C1\CC(c2ccc3c(c2)OCCCO3)Oc2ccc(F)cc21 (stereo not given) | 3.66µM* | 0.6% | . | -0.7% | 15.1µM* | -6.9%
O=C(COc1cccc([N+](=O)[O-])c1)N/N=C/c1ccco1 | -2.8% | -8.6% | 1.6% | -14.3% | 4.6% | -1.5%
O=C(Nc1cccc(C(F)(F)F)c1)c1ccc2snnc2c1 | . | . | 0.6% | . | -1.6% | .
COc1cc(/C=C2\SC(=S)N(CCC(=O)NCCc3ccccc3)C2=O)cc(OC)c1OC | 0.7% | -2.2% | . | -1.1% | 1.5% | 0.1%
Clc1cccc(Nc2ncnc3c2cnn3-c2ccccc2)c1 | -20.0% | 17.4% | 2.2% | 25.3% | 26.9µM* | ?
CC(=O)c1ccc(OCc2cc(=O)n3ccsc3n2)cc1 | ? | 3.98µM* | ? | ? | ? | ?

Assay outcomes deposited in PubChem by National Center for Advancing Translational Sciences (NCATS).
